# Data published in PubChem BioAssay (NCATS).
# Results filed as inconclusive are left out. The source made the active and inactive calls. Unless noted, calls follow the shape of the dose curve; as a rule, active = well fitted curve in the direction sought with a large enough effect; inconclusive = small, poorly fitted or top-dose-only effect, or another doubt; inactive = no such curve, though single readings can be large; an effect the other way counts as inactive or inconclusive.
# Experiments:
# [1] = P-glycoprotein substrates identified in KB-8-5-11 adenocarcinoma cell line, qHTS therapeutic library screen (AID 1346987); also: potency is read from the fitted curve at half-maximal effect; nearly all actives have a fitted effect of over 65% in size
# In short: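 Human cervical adenocarcinoma KB-8-5-11 cells, selected in colchicine to over-express P-gp and assayed without it, were exposed for 72 h to titrated compounds. An ATP-based luminescent viability signal gave AC50.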
# [2] = Primary qHTS for inhibitors of nuclear receptor binding SET domain protein 2 (NSD2) in an isogenic RCH-ACV NSD2 p.E1099K mutant (9B) (AID 1645876); also: potency is read from the fitted curve at half-maximal effect; nearly all actives have a fitted effect of over 70% in size
# [3] = Primary qHTS for inhibitors of nuclear receptor binding SET domain protein 2 (NSD2) in an RCH-ACV wild type WT cells (2C) (AID 1645877); also: potency is read from the fitted curve at half-maximal effect; nearly all actives have a fitted effect of over 70% in size
# [4] = target: Glutathione peroxidase 1 (Homo sapiens) (UniProt P07203); experiment: Primary qHTS Assay for Inhibitors of Recombinant Selenoprotein Glutathione Peroxidase 1 (GPX1) (AID 1845191); also: nearly all actives have a fitted effect of over 65% in size
# In short: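 GPX1 10 nM, GR 100 nM, GSH 1 mM, NADPH 0.5 mM, CHP 0.5 mM (final). 30-min cpd preincubation, RT. Ex340/Em450 read t=0, t=15 min.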
# [5] = qHTS drug screen for cell cycle checkpoint inhibitors in PARPi-resistant BRCA-mutant ovarian cancer cell lines. (AID 1963452; calls by dose curve); details: PEO1/OlaR viability, CellTiter-Glo luminescence, 96 h, stronger effect = lower value
# In short: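 PEO1, PEO4 and PEO1/OlaR ovarian cancer cells, 600 per well, exposed 96 h at 37C to a dilution series. Viability read by CellTiter-Glo luminescence, normalized to DMSO and empty wells; activity summarized as Z-AUC.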
# Glutathione peroxidase 1 (Homo sapiens), sequence (P07203 whole entry, looked up): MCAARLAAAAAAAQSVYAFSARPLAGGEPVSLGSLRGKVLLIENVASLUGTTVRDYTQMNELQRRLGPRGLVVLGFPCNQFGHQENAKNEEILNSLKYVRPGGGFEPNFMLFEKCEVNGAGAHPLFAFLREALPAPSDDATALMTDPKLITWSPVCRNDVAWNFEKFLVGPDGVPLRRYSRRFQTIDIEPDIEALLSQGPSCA
structure (smiles),measurement,setting,value
CN[C@@H]1C[C@H]2O[C@@](C)([C@@H]1OC)n1c3ccccc3c3c4c(c5c6ccccc6n2c5c31)C(=O)N[C@H]4O,Potency,[1],0.841 µM (active)
same,Potency,[2],0.0215 µM (active)
same,Potency,[3],0.0303 µM (active)
same,outcome,[4],inactive [at 9.52 µM]
same,Z-AUC,[5],-0.878 (inactive)
same,Z-AUC,[5]; measured here: PEO1 parental Z-AUC,-0.367
same,Z-AUC,[5]; measured here: PEO4 Z-AUC,-0.638
